Experimental findings from PubChem BioAssay (NCATS) are described below.

The structures appear in SMILES notation. “And” between values parts separate entries of the source, which are not always exact repeats. Equal entries are not always repeated. Records with an inconclusive call do not appear. A structure can be active in one record and inactive in another. The source made the active and inactive calls. The call rests on the fitted dose curve; in most records, active means well fitted curve in the direction sought with a large enough effect; inconclusive means small, poorly fitted or top-dose-only effect, or another doubt; inactive means no such curve, though single readings can be large; an effect the other way counts as inactive or inconclusive.

Test [1] addresses Glutathione peroxidase 1 (Homo sapiens) (UniProt P07203). The experiment in a line: Primary qHTS Assay for Inhibitors of Recombinant Selenoprotein Glutathione Peroxidase 1 (GPX1) (AID 1845191). Further: nearly all actives have a fitted effect of over 65% in size. Further: potency means the concentration at half of the fitted maximal effect. On activity, negative = inhibition: on the % scale 0 is the no-effect control and ±100 the full control effect. The method in brief: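 Recombinant GPX1 (10 nM final) was preincubated with compound for 30 min at room temperature, then reacted with 1 mM GSH, 0.5 mM CHP, 0.5 mM NADPH and 100 nM glutathione reductase; NADPH fluorescence (340/450 nm) was read at 0 and 15 min.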

The target in test [2] is Phospholipid hydroperoxide glutathione peroxidase GPX4 (Homo sapiens) (UniProt P36969). The experiment in a line: Primary qHTS Assay for Inhibitors of Recombinant Selenoprotein Glutathione Peroxidase 4 (GPX4) (AID 1845192). Further: nearly all actives have a fitted effect of over 65% in size. On activity change, negative = inhibition: series mostly up to about 50 µM; on the % scale 0 is the no-effect control and ±100 the full control effect. The method in brief: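 GR-coupled readout: 100 nM GR, 1 mM GSH, 0.5 mM NADPH; NADPH fluorescence (ex 340/em 450 nm) read at t=0 and after 15 min RT. GPX4 200 nM, preincubated 30 min with compound; substrate 0.5 mM CHP.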

The target of test [3] is Luciferin 4-monooxygenase (Photinus pyralis) (UniProt P08659). The experiment in a line: Primary firefly luciferase (FLuc) qHTS assay for identification of artifact compounds. (AID 1845220). Further: nearly all actives have a fitted effect of over 60% in size.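 On activity change, negative = inhibition: series mostly up to about 54 µM; plate controls were DMSO vehicle for no effect and no enzyme for full effect.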 The settings on record: outcome: dose series up to 54.1 µM unless noted. In a few lines: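 qHTS, 15 min compound preincubation with substrate (10 uM luciferin, 10 uM ATP) at RT, then 10 nM FLuc; 5 min; luminescence; % inhibition vs no-enzyme/DMSO controls, 4-parameter Hill fit.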

The nature of test [4]: Primary fluorescence-based thiol-reactive (MSTI) qHTS assay for identification of artifact compounds. (AID 1845221).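 Further: series mostly up to about 54 µM; thiol-reactive compounds lower the probe fluorescence signal; nearly all actives have a fitted effect of over 65% in size.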 The method in brief: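 In PBS pH 7.4 with 2% DMSO, each compound met 4 uM MSTI for one hour at ambient temperature, shielded from light, before fluorescence detection.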
In test [5] the test system is Nanoluciferase (engineered Oplophorus gracilirostris luciferase). As to the kind of experiment: Primary Nanoluciferase (NLuc) qHTS assay for identification of artifact compounds. (AID 1845222).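 Further: series mostly up to about 54 µM; 0% = DMSO and -100% = no enzyme.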 In a few lines: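 Luminescence read-out of secreted NLuc in S16 cell conditioned medium (1:55); compounds tested with 15 min RT preincubation, then Nano-Glo substrate 1:100, 5 min. % inhibition vs no-enzyme and DMSO controls, 4-parameter Hill fit.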

Test [6] in a line: Primary redox qHTS assay for identification of artifact compounds. (AID 1845223).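 Further: 0% = DMSO and 100% = reference compound.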 In a few lines:
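Amplex Red (25 uM) and HRP (250 mU/mL) in HBSS, with compounds for 15 min, then 250 uM DTT for 30 min, room temperature, dark. Fluorescence 525/598 nm read; normalized to DMSO and 10 uM DA3003; Hill fit.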

Sequence of Glutathione peroxidase 1 (Homo sapiens) (P07203 whole entry, looked up): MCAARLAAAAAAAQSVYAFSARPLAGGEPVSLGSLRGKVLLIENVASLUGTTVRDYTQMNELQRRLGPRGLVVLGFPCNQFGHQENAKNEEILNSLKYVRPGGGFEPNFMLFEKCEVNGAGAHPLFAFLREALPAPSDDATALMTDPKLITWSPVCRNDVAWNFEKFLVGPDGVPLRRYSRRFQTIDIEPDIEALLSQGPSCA
Sequence of Phospholipid hydroperoxide glutathione peroxidase GPX4 (Homo sapiens) (P36969 whole entry, looked up): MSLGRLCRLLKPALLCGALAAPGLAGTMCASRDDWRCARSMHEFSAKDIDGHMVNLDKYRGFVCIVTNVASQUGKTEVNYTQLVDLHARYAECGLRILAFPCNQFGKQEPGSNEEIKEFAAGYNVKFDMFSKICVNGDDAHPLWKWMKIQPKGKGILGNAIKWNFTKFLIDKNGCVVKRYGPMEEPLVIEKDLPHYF

On to `COc1ccc2[nH]c(S(=O)Cc3ncc(C)c(OC)c3C)nc2n1` (centres undefined), for which the Potency in test [1] was 9.04 µM (active) and inactive and 11.4 µM (active). Also, the Potency entry in test [2] and in test [4] was “inactive” each time. Besides, the outcome in test [3], in test [5] and in test [6] was inactive.
As for `OCC(O)CN1CCN(c2ccccc2)CC1` (centres undefined), the Potency entry in test [1], in test [2] and in test [4] was “inactive” in each case. For the same compound, the outcome in test [3], in test [5] and in test [6] was inactive.
Turning to `Nc1nc2c(ncn2CCC(CO)CO)c(=O)[nH]1`, the Potency entry in test [1], in test [2] and in test [4] was “inactive” throughout. Besides, the outcome in test [3], in test [5] and in test [6] was inactive.
With `Cn1c(=O)c2c(ncn2CC2OCCO2)n(C)c1=O`, the Potency entry in test [1], in test [2] and in test [4] was “inactive” each time. The call in test [3], in test [5] and in test [6] was inactive.
As for `CN(C)CCN(Cc1ccccc1)c1ccccn1`, in test [2], the Potency result was “inactive”.
In the case of `C[C@@H]1CN(c2c(F)c(F)c3c(=O)c(C(=O)O)cn(C4CC4)c3c2F)C[C@H](C)N1`, the Potency result in test [1] and in test [2] was “inactive” throughout. In test [3], the activity change, negative = inhibition was 2.25% [at 11.6 µM] (inactive). Further, the activity change, negative = thiol reactive in test [4] was -0.316% [at 11.5 µM] (inactive). Moreover, the activity, negative = inhibition in test [5] was 4.03% [at 11.6 µM] (inactive). Further, the redox activity (% of DA3003) in test [6] was -2.75% [at 11.5 µM] (inactive).
Consider `C[C@@H]1C[C@H]2[C@@H]3C[C@H](F)C4=CC(=O)C=C[C@]4(C)[C@@]3(F)[C@@H](O)C[C@]2(C)[C@@]1(O)C(=O)CO`, for which the Potency result in test [1], in test [2] and in test [4] was “inactive” each time. Also, the compound was classed as inactive in test [3], in test [5] and in test [6].
Take `CCOC(=O)[C@H](CCc1ccccc1)N[C@@H](C)C(=O)N1C(=O)N(C)C[C@H]1C(=O)O`: the Potency entry in test [1], in test [2] and in test [4] was “inactive” each time. In addition, the compound was classed as inactive in test [3], in test [5] and in test [6].
Consider `C[C@]12CC[C@@H]3c4ccc(O)cc4CC[C@H]3[C@@H]1CC[C@@H]2OC(=O)CCC1CCCC1`, for which the Potency entry in test [1], in test [2] and in test [4] was “inactive” each time. Besides, the call in test [3], in test [5] and in test [6] was inactive.
